From PubChem BioAssay
In the library only some 22% were active in any assay of this set; here they are far more common.
Pf growth 96h = Primary qHTS for delayed death inhibitors of the malarial parasite plastid, 96 hour incubation; P. falciparum luciferase reporter growth, 96 h; Potency, µM (doses to about 28.7 µM), for inactives: at the highest dose activity change, negative = inhibition, most hits filed as inhibitors; 6.9% of 320,000 active; note: potency is the fitted concentration of half-maximal effect; % is set by controls: 0 for no effect and ±100 for the full control effect
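P. falciparum expressing integrated firefly luciferase, in erythrocytes at 2% hematocrit, 0.05% parasitemia, incubated with compounds 96 h at 37 C, 5% CO2. Growth inhibition read as loss of luminescence; two-generation exposure targets delayed-death apicoplast inhibitors.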
CHX counter = Cycloheximide Counterscreen for Small Molecule Inhibitors of Shiga Toxin | max response, % | 12% of 300,000 active | cell reporter, cycloheximide protein synthesis inhibition counterscreen; in the data active = max response mostly above about 13%, no sharp cut-off; inactive = mostly below about 14%; note: read at 38.3 µM for the half of the compounds with a filed dose; 0% is about no effect
Pf growth 48h = Primary qHTS for delayed death inhibitors of the malarial parasite plastid, 48 hour incubation; P. falciparum luciferase growth in erythrocytes, 48 h; 5.9% of 310,000 active; Potency, µM (highest dose often 28.7 µM), without a hit: at the top dose activity change, negative = inhibition, most hits filed as inhibitors; note: potency is the fitted concentration of half-maximal effect; % is set by controls: 0 for no effect and ±100 for the full control effect
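Luciferase-expressing P. falciparum in infected erythrocytes (2% hematocrit, 0.1% parasitemia final) in RPMI 1640/0.5% Albumax were exposed to compound for 48 hours at 37 C, 5% CO2; growth read as luminescence.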
Shiga inhibitor = A qHTS for Small Molecule Inhibitors of Shiga Toxin | 9.2% of 290,000 active | Vero cells, Shiga toxin protein synthesis inhibition reporter | inhibition, % at 38.7 µM; in the data active = inhibition mostly above about 28%, no sharp cut-off; inactive = mostly below about 43%; note: 0% is about no effect
LmPK inh = qHTS Assay for Inhibitors of Leishmania Mexicana Pyruvate Kinase (LmPK). purified LmPK, Kinase-Glo ATP luminescence, 1 h. Potency, µM (doses to about 57.5 µM), without a hit: top-dose activity change, negative = inhibition, actives largely listed as inhibitors. 0.37% of 290,000 active; note: potency is the fitted concentration of half-maximal effect; % is set by controls: 0 for no effect and ±100 for the full control effect
Target sequence (Q27686 whole entry, looked up): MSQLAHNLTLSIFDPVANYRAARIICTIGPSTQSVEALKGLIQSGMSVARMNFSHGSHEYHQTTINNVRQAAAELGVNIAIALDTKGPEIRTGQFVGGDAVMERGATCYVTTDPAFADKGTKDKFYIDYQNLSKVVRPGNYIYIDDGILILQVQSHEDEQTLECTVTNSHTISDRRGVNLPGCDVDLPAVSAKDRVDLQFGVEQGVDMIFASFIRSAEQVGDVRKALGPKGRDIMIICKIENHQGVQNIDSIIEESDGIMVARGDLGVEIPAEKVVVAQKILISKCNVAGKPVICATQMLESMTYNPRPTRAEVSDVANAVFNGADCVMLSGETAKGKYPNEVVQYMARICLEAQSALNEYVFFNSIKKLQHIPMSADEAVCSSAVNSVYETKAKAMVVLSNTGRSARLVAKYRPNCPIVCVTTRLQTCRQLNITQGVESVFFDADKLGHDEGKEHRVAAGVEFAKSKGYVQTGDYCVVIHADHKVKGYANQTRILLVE
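qHTS format; LmPK 0.1 nM; substrates PEP 0.5 mM and ADP 0.1 mM. One-hour room-temperature incubation, then coupled luciferase luminescence; 0.5 nM enzyme wells mark activation.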
* marks the source's active call; other numbers are inactive results; i = inactive; ? = inconclusive; · = no result shown; [ ] = another dose, or the depositor's remark. Unless noted, calls come from the whole dose curve; as a rule, active = well fitted inhibition curve with a large enough effect; inconclusive = small, poorly fitted or top-dose-only effect, or another doubt; inactive = no such curve, though single readings can be large or run the other way.

SMILES	Pf growth 96h	CHX counter	Pf growth 48h	Shiga inhibitor	LmPK inh
COCCN1CCN(C(=O)c2cc(COc3ccc(F)c(F)c3)on2)CC1	?	26.9*	13.8%	25.8	-2.7%
O=C(COC(=O)COc1ccc(Cl)cc1Br)NCc1cccs1	26.9%	1.6	16.9%	-16.6	10.4%
CC1CCCC(NC(=O)CCC(=O)N2CCOc3ccccc32)C1C (stereo not drawn)	9.28µM*	0.9	8.6%	3.7	-7.6%
O=C(Nc1ccc2c(c1)OCO2)C1CCN(C(=O)CSc2ncnc3ccccc23)CC1	-20.5%	34.3*	?	44.4*	-4.2%
C=C(CC[C@@H](C)[C@H]1CCC2[C@]1(C)CC[C@]13C[C@@]14CCC(OC(=O)/C=C/c1ccc(O)c(OC)c1)C(C)(C)[C@@H]4CC[C@@]23C)C(C)C (stereo partly drawn)	?	·	0.2%	·	·
COC(=O)c1ccccc1NC(=O)Cn1nnc(-c2ccc(OC)cc2)n1	0.586µM*	-2.2	-17.7%	-1.9	-2.0%
CCCCNC(=O)COC(=O)c1ccccc1F	8.5%	10.4	1.8%	5.4	3.4%
CC(=O)N1CCC(C(=O)NCCOc2ccc(C)cc2)CC1	6.1%	8.9	5.0%	-9.7	-6.3%
O=C(NCc1ccc2c(c1)OCO2)c1ccc2c(c1)N(Cc1c(F)cccc1Cl)C(=O)c1ccccc1S2	·	1.3	·	3.3	·
CCOC(=O)N1CCN(C(=O)CSc2nnc(-c3ccc(Cl)s3)o2)CC1	-5.7%	-4.0	21.1%	-7.6	0.3%
Cc1ccc(C(=O)NCC(=O)N/N=C/c2sccc2C)cc1[N+](=O)[O-]	21.2%	4.3	-19.4%	5.9	0.7%
Cc1ccc(/C=N/NC(=O)c2cc(-c3ccncc3)nc3ccccc23)o1	-12.0%	-1.3	4.7%	-14.5	-2.5%
Cc1ccc(/C(N)=N/OC(=O)c2ccc(F)cc2)cc1	?	48.8*	-46.8%	91.4*	-1.5%
Cc1c(C(=O)Nc2ccc(N3CCOCC3)cc2)cccc1[N+](=O)[O-]	-1.2%	-5.3	-24.0%	-13.5	-0.3%
CC(C)(C)C(=O)CN1C(=O)NC(C)(Cc2ccc3c(c2)OCO3)C1=O (stereo not drawn)	-1.7%	-4.1	2.2%	-6.8	-4.6%
CC(=O)Nc1ccccc1C(=O)OCc1ccc(C(=O)c2ccccc2)cc1	76.6%	24.4*	31.1%	35.8	-5.4%
O=C(COC(=O)c1cccs1)NC1CCCC1	?	19.5*	7.6%	67.6	0.6%
N=C1/C(=C/c2coc3ccccc3c2=O)C(=O)N=C2SC(c3ccco3)=NN12	23.0%	6.8	-0.1%	-3.1	6.9%
CCCOc1ccc(/C=N/n2nnnc2N)cc1OC	-14.6%	8.9	29.3%	10.1	-9.5%
Fc1cccc(Nc2nc3ccccc3n3nnnc23)c1	6.57µM*	22.3	·	57.4	5.9%
COc1ccc(CC(=O)Nc2nc3ccc(F)cc3s2)cc1S(=O)(=O)N1CCOCC1	6.57µM*	40.1*	?	69.8*	2.2%
Cc1ccc(NC(=O)c2ccc(OC(=O)COc3cccc(Cl)c3)cc2)cc1	?	36.0*	250.7%	50.9*	-5.2%
O=C1CCC(C(=O)N2CCCCO2)CN1CCc1ccc(Cl)cc1 (stereo not drawn)	-18.7%	20.0*	4.6%	20.2	1.1%
Cc1cc(C(=O)CN2C(=O)NC3(CCCCC3)C2=O)c(C)n1C	41.3%	38.5*	23.6%	44.8*	-1.8%
COc1cccc(-c2ccc3c(N)c(C(=O)NC4CC4)sc3n2)c1	-14.3%	36.5*	-3.1%	103.5*	3.2%
SMILES	Pf growth 96h	CHX counter	Pf growth 48h	Shiga inhibitor	LmPK inh
COc1ccc(S(=O)(=O)Nc2ccccc2C(F)(F)F)cc1	27.6%	5.5	15.3%	-22.7	-6.4%
COc1cccc(C(=O)/C=C/Nc2ccc(S(=O)(=O)Nc3cccc(C(C)=O)c3)cc2)c1	?	57.0*	-72.8%	96.7*	5.2%
CCCCn1c(N)c(N(CC)C(=O)C(c2ccccc2)c2ccccc2)c(=O)[nH]c1=O	-4.3%	-3.8	4.5%	0.9	1.4%
COC(=O)c1ccc(CSc2nnc(Nc3cccc(OC)c3)s2)o1	?	1.3	?	-27.9	-0.8%
O=C(O)CCC(=O)N1N=C(c2ccccc2)CC1c1ccc2nccnc2c1 (stereo not drawn)	70.5%	6.8	18.4%	-6.9	-2.8%
O=c1c(-c2ccccc2Cl)coc2c(CN3CCCCC3)c(O)ccc12	?	1.4	?	-5.6	3.9%
COc1ccccc1N1CCN(Cc2cc(Br)c(O)c3ncccc23)CC1	?	-4.5	·	-13.9	9.1%
CCC(C)Sc1nnc(Cc2cc(=O)[nH]c(=O)[nH]2)n1-c1ccc(OC)cc1 (stereo not drawn)	-6.4%	-4.1	·	2.7	-1.6%
CCCc1nc2oc3c(NCCOCCO)ncnc3c2c2c1COC(C)(C)C2	3.7µM*	3.1	-1.2%	-12.9	0.8%
COc1ccc(NC(=S)N2CCCN(Cc3cc(C)ccc3C)C2)cc1	?	-7.3	10.4µM*	-6.8	-0.5%
COc1ccc(CN(Cc2cc3cc4c(cc3[nH]c2=O)OCO4)C(=O)NC2CCCCC2)cc1	17.1%	-1.1	4.65µM*	-2.6	6.1%
COc1ccc2cc(C3(C)NC(=O)N(CC(=O)NCC(F)(F)F)C3=O)ccc2c1 (stereo not drawn)	-1.2%	-4.9	-7.3%	-2.6	1.0%
COc1ccc(-n2c(C)n[nH]c2=O)cc1	77.3%	-2.1	12.5%	-10.2	3.7%
O=C1C=C(c2ccc(O)cc2)C[C@@H](c2ccc(Cl)cc2)C1	2.33µM*	·	3.7µM*	·	·
Nc1nnc(SCCOc2ccccc2)s1	?	16.6*	46.3%	26.6*	-0.6%
COCCCN=C(c1ccco1)n1c(=S)nc(-c2ccco2)n(CCCOC)c1=S	27.1%	27.7*	4.7%	62.0*	-0.4%
Cc1nc2cc(C)c(C)cc2s1	?	21.6*	0.3%	17.5	-1.2%
Clc1ccc(CSc2snnc2-c2ccccc2)cc1	?	23.3*	13.1µM*	27.4	8.2%
COc1ccc(Cc2noc(CN3CCCC(OCc4ccccn4)C3)n2)cc1OC (stereo not drawn)	13.1µM*	-0.4	?	-8.3	2.6%
CCC(=O)N1CCc2cc(S(=O)(=O)N3CCN(c4cc(Cl)ccc4C)CC3)ccc21	5.22µM*	-3.1	-15.2%	-3.7	-4.6%
COc1cc(C2c3[nH]c4ccccc4c3CCN2Cc2cn(C)nc2C)ccc1F (stereo not drawn)	?	8.0	?	-8.7	7.2%
Cc1ccc(NC(=O)CN2CCN(Cc3ccccc3)CC2)cc1F	8.4%	-2.8	1.4%	-4.0	4.6%
CCN(CC)S(=O)(=O)N1CCC(C(=O)NCc2ccc3c(c2)OCO3)CC1	2.62µM*	-4.9	-10.2%	-7.3	-2.3%
COc1ccc(NC(C)=O)cc1CP(=O)(c1ccccc1)c1ccccc1	-11.1%	-6.6	-12.5%[0.00184 µM]	-1.9	5.0%
Cc1ccc(-c2nnn(CCOc3cccc(Br)c3)n2)cc1	?	-3.1	13.3%	-11.6	2.1%
